Experimental data taken from PubChem BioAssay (NCATS).
Where “and” joins values, the source holds several entries; their conditions need not be identical. Equal entries are not always repeated. Values without a mark were called inactive. Records with an inconclusive call do not appear. Where a call stands in place of a potency, no number is given. Calls of active or inactive are those of the source. Unless noted, the call rests on the fitted dose curve; in most records, active means well fitted curve in the direction sought with a large enough effect; inconclusive means small, poorly fitted or top-dose-only effect, or another doubt; inactive means no such curve, though single readings can be large; an effect the other way counts as inactive or inconclusive.

Columns and labels:
[1] = molecular target: Cytochrome P450 3A4 (Homo sapiens) (UniProt P08684); assay: qHTS Assay for Inhibitors and Substrates of Cytochrome P450 3A4 (AID 884); conditions: recombinant CYP3A4, Luciferin-PPXE luminescence; series mostly up to 57.1 µM; further: nearly all actives have a fitted effect of over 50% in size; further: potency means the concentration at half of the fitted maximal effect
Chain of Cytochrome P450 3A4 (Homo sapiens) (P08684 whole entry, looked up): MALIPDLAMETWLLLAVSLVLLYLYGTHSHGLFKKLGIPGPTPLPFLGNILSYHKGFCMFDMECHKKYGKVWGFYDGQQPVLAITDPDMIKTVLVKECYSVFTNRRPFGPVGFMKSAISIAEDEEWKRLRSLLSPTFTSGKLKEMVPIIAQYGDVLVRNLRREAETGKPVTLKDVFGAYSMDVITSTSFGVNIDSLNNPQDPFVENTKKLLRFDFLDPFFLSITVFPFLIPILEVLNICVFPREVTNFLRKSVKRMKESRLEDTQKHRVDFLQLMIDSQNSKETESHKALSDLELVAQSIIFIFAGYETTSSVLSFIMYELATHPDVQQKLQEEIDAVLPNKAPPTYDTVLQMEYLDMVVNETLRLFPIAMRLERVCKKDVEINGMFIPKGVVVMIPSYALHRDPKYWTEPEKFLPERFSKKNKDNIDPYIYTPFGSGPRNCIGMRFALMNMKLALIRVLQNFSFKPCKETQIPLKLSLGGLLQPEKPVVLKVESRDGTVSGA
In short: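 Luminescent readout of luciferin produced by CYP3A4 (20 nM) dealkylation of Luciferin-PPXE, 25 uM (its KM). NADPH-driven reaction ran 60 min at RT after 10 min compound preincubation; data scaled to 57 uM ketoconazole as 100% inhibition.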

[2] = molecular target: Cytochrome P450 2C9 (Homo sapiens) (UniProt P11712); assay: qHTS Assay for Inhibitors and Substrates of Cytochrome P450 2C9 (AID 883); conditions: recombinant CYP2C9, luciferin-H luminescence, 60 min; series mostly up to 11.4 µM; further: nearly all actives have a fitted effect of over 60% in size; further: potency means the concentration at half of the fitted maximal effect
Chain of Cytochrome P450 2C9 (Homo sapiens) (P11712 whole entry, looked up): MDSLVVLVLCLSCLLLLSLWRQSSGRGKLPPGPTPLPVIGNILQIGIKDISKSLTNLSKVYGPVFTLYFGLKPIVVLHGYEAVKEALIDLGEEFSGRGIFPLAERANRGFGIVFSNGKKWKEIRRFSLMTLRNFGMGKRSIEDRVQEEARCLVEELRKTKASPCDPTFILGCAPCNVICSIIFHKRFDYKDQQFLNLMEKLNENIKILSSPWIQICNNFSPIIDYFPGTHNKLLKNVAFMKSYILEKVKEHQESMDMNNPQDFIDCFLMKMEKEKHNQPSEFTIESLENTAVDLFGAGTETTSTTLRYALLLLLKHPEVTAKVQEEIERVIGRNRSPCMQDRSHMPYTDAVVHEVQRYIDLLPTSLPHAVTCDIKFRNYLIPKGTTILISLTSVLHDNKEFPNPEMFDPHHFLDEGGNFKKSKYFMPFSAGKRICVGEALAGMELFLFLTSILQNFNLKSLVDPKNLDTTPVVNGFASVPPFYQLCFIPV
In short: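 CYP2C9 deoxyluciferin hydroxylation, 37C, 60 min with NADPH regeneration; 10nM enzyme, 100uM Luciferin-H (KM). Glo detection reagent stopped reaction; luminescence normalized to sulphaphenazole (57uM) full inhibition.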

[3] = qHTS Assay for Identification of Small Molecule Agonists for Hypoxia Response Element Signaling Pathway (AID 914; active means well fitted activation curve with a large enough effect in the signal ratio, with a control signal flat, not every such curve was filed as active; the % refers to the signal ratio); conditions: ME-180 HRE-bla reporter, beta-lactamase ratio, CoCl2, 17 h; active compounds read high
In short: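 ME-180 cells carrying an HRE-driven beta-lactamase reporter were treated with compounds in a titration series plus an EC50 level of CoCl2 for 17 h at 37 degrees Celsius; CCF4 readout as the 460nm/530nm ratio gave AC50 values.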

[4] = molecular target: Cytochrome P450 3A4 (Homo sapiens) (UniProt P08684); assay: qHTS Assay for Activators of Cytochrome P450 3A4 (AID 885); conditions: recombinant CYP3A4, Luciferin-PPXE luminescence, 60 min; series mostly up to 57.1 µM; further: nearly all actives have a fitted effect of over 65% in size
In short: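 Luminescent readout of luciferin formed from 25 uM Luciferin-PPXE (KM level) by 20 nM CYP3A4 in 200 mM KPO4, with 60 min NADPH-driven reaction at room temperature after 10 min compound exposure. Ketoconazole (57 uM) defined 100% inhibition.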

[5] = molecular target: Cytochrome P450 2C19 (Homo sapiens) (UniProt P33261); assay: qHTS Assay for Inhibitors and Substrates of Cytochrome P450 2C19 (AID 899); conditions: recombinant CYP2C19, luciferin-H EGE luminescence; series mostly up to 11.4 µM; further: nearly all actives have a fitted effect of over 60% in size; further: potency means the concentration at half of the fitted maximal effect
Chain of Cytochrome P450 2C19 (Homo sapiens) (P33261 whole entry, looked up): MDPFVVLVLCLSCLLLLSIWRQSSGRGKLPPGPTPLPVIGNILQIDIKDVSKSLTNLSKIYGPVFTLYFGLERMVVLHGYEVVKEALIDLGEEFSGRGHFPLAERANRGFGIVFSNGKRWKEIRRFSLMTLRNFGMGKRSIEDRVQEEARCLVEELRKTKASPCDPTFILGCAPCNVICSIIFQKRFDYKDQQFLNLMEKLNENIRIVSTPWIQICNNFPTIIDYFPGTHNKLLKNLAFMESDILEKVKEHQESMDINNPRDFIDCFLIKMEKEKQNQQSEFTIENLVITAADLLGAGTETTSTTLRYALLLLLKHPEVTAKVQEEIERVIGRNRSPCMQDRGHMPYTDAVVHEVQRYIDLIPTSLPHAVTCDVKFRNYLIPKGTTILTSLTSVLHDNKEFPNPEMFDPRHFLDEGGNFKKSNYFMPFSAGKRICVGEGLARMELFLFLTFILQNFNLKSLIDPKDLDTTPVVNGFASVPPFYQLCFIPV
In short: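 In 50mM KPO4, the reaction held 5nM enzyme and KM-level (10uM) Luciferin-H EGE; it ran 60 min at 37C after NADPH regeneration and a 10 min compound preincubation. Luminescence values were scaled to 57uM ketoconazole as complete inhibition.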

[6] = molecular target: Cytochrome P450 2D6 (Homo sapiens) (UniProt P10635); assay: qHTS Assay for Inhibitors and Substrates of Cytochrome P450 2D6 (AID 891); conditions: recombinant CYP2D6, luciferin-ME EGE luminescence; series mostly up to 11.4 µM;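 further: luciferin methyl ether substrate demethylated by CYP2D6 with NADPH regeneration; nearly all actives have a fitted effect of over 60% in size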
Chain of Cytochrome P450 2D6 (Homo sapiens) (P10635 whole entry, looked up): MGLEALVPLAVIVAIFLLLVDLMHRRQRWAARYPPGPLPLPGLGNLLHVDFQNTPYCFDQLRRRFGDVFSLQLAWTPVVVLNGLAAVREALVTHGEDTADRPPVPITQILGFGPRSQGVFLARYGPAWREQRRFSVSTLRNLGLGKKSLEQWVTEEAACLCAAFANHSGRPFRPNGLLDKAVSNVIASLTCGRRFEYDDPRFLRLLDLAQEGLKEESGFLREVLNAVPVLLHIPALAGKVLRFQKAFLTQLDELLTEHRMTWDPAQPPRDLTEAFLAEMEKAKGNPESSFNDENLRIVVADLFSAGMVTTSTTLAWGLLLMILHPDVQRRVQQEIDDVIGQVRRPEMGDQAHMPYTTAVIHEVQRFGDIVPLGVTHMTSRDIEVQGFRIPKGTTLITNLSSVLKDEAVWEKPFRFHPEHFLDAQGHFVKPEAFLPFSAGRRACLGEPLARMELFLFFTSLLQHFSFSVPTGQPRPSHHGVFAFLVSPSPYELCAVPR
In short: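 Luminescent read-out of luciferin formed by 5 nM human CYP2D6 demethylating 30 uM Luciferin-ME EGE (Km level) over 60 min at room temperature after NADPH regeneration addition. Data normalized to full inhibition by 1.43 uM quinidine.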

With O=C(O)c1ccc(B(O)O)cc1 the Potency [1] was “inactive”.
For O=C(Nc1cc(NC(=O)c2ccccc2)c(C(=O)O)cc1C(=O)O)c1ccccc1, the Potency [1] was “inactive”.
In the case of N#Cc1ccc(C23CC4(C2)[C@H](CN(Cc2ccc(-c5ccccc5)cc2)[C@@H]4c2ccccc2)C3c2ccc(C(F)(F)F)cc2)cc1 (some centres undefined), the Potency [1] is reported as “inactive”.
In the case of C[C@@H](c1ccccc1)N1C(=O)[C@H]2[C@@H]3[C@H](O)[C@H](O)CC(=O)[C@H]3CC[C@H]2C1=O, the Potency [2] is reported as “inactive” and the activation [3] is reported as -2.53% and -2.06%.
With COC(=O)C(C(=O)OC)C1O[C@@]23COCCC2(C)C3c2ccccc21 (some centres undefined) the Potency [2] was “inactive”, the activity change, positive = activation [4] was -34.9% [at 11.4 µM] and the Potency [5] was “inactive”.
In the case of COc1ccc(-c2ccccc2C2NC(C(=O)O)CCC2C)cc1 (centres undefined), the Potency [2] is reported as “inactive”, the Potency [6] is reported as “inactive” and the Potency [5] is reported as “inactive”.
In the case of COC(=O)NC(/C=C/c1ccccc1)[C@]1(C(C)=O)CCCC1=O (some centres undefined), the Potency [2] is reported as “inactive”, the Potency [6] is reported as “inactive” and the Potency [5] is reported as “inactive”.
For CC12C=C(/C=C/c3ccc(C(F)(F)F)cc3)C(C)(C1)C(c1ccc(C(F)(F)F)cc1)CC2=O (centres undefined), the Potency [2] was “inactive”, the activity change, positive = activation [4] was -39% [at 11.4 µM] and the Potency [5] was “inactive”.
In the case of O=C(O)c1cc(C2CC2)nc2ccccc12, the Potency [1] is reported as “inactive”.
With CNC1=C(Cl)C(=O)c2ccncc2C1=O the Potency [1] was 1.58 µM (active).
With COc1ccc(O[C@H]2C=C[C@@H](c3ccccc3)O[C@H]2COC(=O)N2CCCCC2)cc1 the Potency [2] was 2.51 µM (active) and the Potency [5] was 501 nM (active).
In the case of O=C1CCC[C@@H](C(C(=O)OCc2ccccc2)C(=O)OCc2ccccc2)C1, the Potency [2] is reported as 3.16 µM (active), the activity change, positive = activation [4] is reported as -39.2% [at 11.4 µM] and the activation [3] is reported as -22.4%.
In the case of O=Cc1ccsc1B(O)O, the Potency [1] is reported as “inactive”.
In the case of COC(=O)c1ccc(C23CC4(C2)[C@H](CN(Cc2cccnc2)[C@@H]4c2ccccc2)C3c2ccc(C(F)(F)F)cc2)cc1 (some centres undefined), the Potency [1] is reported as 5.01 µM (active).
In the case of COC(=O)c1cccc(C23CC4(C2)[C@H](CN(C)[C@@H]4c2ccccc2)C3c2ccccc2)c1 (some centres undefined), the Potency [1] is reported as 7.94 µM (active).
For CC(C)Cn1c(N)c(C(=O)COC(=O)c2cc(C(F)(F)F)nc3ccccc23)c(=O)n(C)c1=O, the Potency [1] was “inactive”.
In the case of N#Cc1ccc(C23CC4(C2)[C@H](CN(Cc2ccc(-c5ccccc5)cc2)[C@@H]4c2ccccc2)C3c2ccc(Cl)nc2)cc1 (some centres undefined), the Potency [1] is reported as “inactive”.
In the case of COc1cc(/C=C/C(=O)N2CCCCC2=O)cc(OC)c1OC, the Potency [1] is reported as “inactive”.
In the case of OC[C@H]1O[C@@H](n2cnc3c(NCc4ccccc4)ncnc32)[C@H](O)[C@@H]1O, the Potency [1] is reported as “inactive”.
With Cn1c(N)c(C(=O)COC(=O)c2cc(C(F)(F)F)nc3ccccc23)c(=O)n(C)c1=O the Potency [1] was “inactive”.
For Cn1c(N)c(C(=O)COC(=O)c2cc(C(F)(F)F)nc3c(C(F)(F)F)cccc23)c(=O)n(C)c1=O, the Potency [1] was “inactive”.
For CN1C[C@@H]2C(c3ccc(C(F)(F)F)cc3)C3(c4ccccc4)CC2(C3)[C@H]1c1ccccc1 (some centres undefined), the Potency [1] was “inactive”.
For Cc1ccc(B(O)O)cc1, the Potency [1] was “inactive”.
In the case of COC(=O)[C@@H]1C[C@@]2(O)[C@@H](O)[C@@H](O)[C@@H](O)C[C@H]2N1Cc1ccc(C)s1, the Potency [1] is reported as “inactive”.
In the case of C=CCOC(=O)C(C(C)=O)C(NC(=O)OC)c1ccco1 (centres undefined), the Potency [2] is reported as “inactive”, the activity change, positive = activation [4] is reported as -42.1% [at 11.4 µM] and the Potency [5] is reported as “inactive”.
For CCC(=O)[C@]12O[C@@]3(C4C(=O)OCCC41)N(CC)C(C)=C(C(=O)OC)C(c1ccccc1)N3C2=O (some centres undefined), the Potency [2] was “inactive”, the Potency [6] was “inactive” and the Potency [5] was “inactive”.
With Cn1c(=O)c(C(=O)COC(=O)c2cc(-c3ccccc3)nc3ccccc23)c(N)n(Cc2ccccc2)c1=O the Potency [1] was “inactive”.
With COC(=O)[C@@H]1C[C@@]2(O)[C@@H](O)[C@@H](O)[C@@H](O)C[C@H]2N1Cc1ccc(C(F)(F)F)cc1 the Potency [1] was “inactive”.
